Publication PMC7862700, “An all-to-all approach to the identification of sequence-specific readers for epigenetic DNA modifications on cytosine”

Assays:
Assay in all cases: DAPPL (digital affinity profiling via proximity ligation, sequencing); 10 mM Tris-HCl pH 7.5, 50 mM NaCl, 1 mM DTT, 4% glycerol, room temperature, 30 min; GST-TFs on glutathione beads, 16-mer random dsDNA library, 0.1% formaldehyde crosslink after washing; high values mean tight binding
[1] = target: T1, FLI1 (Homo sapiens, UniProt Q01543 1-452); conditions: protein: recombinant; tags: N-terminal GST; dsDNA, one strand shown
T1 sequence: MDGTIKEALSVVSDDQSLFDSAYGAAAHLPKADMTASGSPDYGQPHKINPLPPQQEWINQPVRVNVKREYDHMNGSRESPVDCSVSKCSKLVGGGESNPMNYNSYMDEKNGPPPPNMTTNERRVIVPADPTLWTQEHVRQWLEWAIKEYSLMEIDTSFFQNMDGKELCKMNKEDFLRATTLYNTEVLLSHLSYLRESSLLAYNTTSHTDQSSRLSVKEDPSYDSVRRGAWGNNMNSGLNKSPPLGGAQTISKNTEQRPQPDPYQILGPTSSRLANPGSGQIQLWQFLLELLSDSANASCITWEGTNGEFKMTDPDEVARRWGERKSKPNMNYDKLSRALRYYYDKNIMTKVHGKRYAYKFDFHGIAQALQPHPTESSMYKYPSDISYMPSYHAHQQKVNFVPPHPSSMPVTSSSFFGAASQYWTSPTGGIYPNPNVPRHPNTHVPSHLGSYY
Method in brief: (§1)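 A tag-only sample was pooled with DNA-barcoded human transcription factors that had been expressed in yeast as GST fusions and captured on glutathione beads. The pools were incubated for 30 min at room temperature with 200 nmole of a random double-stranded 16-mer DNA library in Tris/NaCl/DTT/glycerol buffer, then washed, crosslinked with 0.1% formaldehyde, proximity-ligated (BsaI/T4 ligase, 1 h, 37 °C), PCR-amplified and sequenced on an Illumina NextSeq500. Binding signal is each hexamer's read frequency for a factor divided by its frequency for the tag-only sample.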

[2] = target: T2, ELK1 (Homo sapiens, UniProt P19419 1-428); conditions: protein: recombinant; tags: N-terminal GST; dsDNA, one strand shown
T2 sequence: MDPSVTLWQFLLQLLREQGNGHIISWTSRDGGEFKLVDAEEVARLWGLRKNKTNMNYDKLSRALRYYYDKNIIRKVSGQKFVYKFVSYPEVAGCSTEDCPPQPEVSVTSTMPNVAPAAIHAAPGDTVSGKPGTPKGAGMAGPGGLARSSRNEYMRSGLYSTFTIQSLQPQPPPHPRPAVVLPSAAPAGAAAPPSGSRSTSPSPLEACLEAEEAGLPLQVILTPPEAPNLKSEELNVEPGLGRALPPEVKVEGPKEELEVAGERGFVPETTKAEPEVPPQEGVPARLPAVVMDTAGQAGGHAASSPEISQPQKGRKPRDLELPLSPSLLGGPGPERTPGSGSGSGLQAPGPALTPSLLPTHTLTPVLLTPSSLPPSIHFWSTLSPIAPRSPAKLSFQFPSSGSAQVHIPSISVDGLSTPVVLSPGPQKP
Method in brief: as §1

[3] = target: T3, GABPA (Homo sapiens, UniProt Q06546 1-454); conditions: protein: recombinant; tags: N-terminal GST; dsDNA, one strand shown
T3 sequence: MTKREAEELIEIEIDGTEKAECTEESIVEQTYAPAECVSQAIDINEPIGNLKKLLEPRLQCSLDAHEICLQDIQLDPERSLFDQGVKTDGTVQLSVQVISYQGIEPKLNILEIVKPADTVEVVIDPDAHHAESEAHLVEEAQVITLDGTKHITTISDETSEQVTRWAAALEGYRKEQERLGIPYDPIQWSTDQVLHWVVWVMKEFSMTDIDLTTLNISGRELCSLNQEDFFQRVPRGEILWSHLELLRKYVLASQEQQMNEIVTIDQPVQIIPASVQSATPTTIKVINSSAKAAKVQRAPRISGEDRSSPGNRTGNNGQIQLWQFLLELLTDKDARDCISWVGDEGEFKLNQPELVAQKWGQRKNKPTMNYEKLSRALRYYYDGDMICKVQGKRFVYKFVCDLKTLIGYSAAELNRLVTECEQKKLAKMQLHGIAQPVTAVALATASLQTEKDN
Method in brief: as §1

[4] = target: T4, ERG (Homo sapiens, UniProt P11308 1-479); conditions: protein: recombinant; tags: N-terminal GST; dsDNA, one strand shown
T4 sequence: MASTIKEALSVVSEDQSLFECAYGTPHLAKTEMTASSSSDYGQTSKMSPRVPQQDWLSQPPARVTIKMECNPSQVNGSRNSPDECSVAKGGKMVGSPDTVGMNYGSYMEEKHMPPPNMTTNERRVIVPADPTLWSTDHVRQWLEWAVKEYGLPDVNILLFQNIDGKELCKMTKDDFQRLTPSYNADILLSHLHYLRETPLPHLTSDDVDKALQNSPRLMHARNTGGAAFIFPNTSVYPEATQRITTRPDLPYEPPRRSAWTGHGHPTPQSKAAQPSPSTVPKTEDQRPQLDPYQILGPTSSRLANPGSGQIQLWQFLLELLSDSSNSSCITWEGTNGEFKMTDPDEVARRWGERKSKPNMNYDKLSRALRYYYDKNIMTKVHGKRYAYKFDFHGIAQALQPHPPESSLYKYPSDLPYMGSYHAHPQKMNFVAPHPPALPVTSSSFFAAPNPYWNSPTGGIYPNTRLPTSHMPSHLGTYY
Method in brief: as §1

[5] = target: ELF1 (Homo sapiens, UniProt P32519 1-619); conditions: protein: recombinant; tags: N-terminal GST; dsDNA, one strand shown
ELF1, sequence (P32519 whole entry): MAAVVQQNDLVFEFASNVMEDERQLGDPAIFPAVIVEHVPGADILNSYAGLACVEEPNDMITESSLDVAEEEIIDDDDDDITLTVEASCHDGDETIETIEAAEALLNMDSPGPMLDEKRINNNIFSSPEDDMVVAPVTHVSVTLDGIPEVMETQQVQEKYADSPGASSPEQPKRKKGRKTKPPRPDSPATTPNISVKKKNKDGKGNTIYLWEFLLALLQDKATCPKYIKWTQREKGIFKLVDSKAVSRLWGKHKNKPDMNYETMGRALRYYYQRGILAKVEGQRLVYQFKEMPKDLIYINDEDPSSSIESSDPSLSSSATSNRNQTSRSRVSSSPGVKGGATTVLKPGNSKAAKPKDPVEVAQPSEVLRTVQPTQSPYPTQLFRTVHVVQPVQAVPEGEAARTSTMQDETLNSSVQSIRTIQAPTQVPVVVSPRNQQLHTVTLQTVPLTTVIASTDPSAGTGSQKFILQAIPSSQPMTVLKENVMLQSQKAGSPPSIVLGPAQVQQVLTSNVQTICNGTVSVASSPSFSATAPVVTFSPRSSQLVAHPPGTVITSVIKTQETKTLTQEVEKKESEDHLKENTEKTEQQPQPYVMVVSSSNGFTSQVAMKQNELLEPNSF
Method in brief: as §1

[6] = target: T5, EHF (Homo sapiens, UniProt Q9NZC4 1-300); conditions: protein: recombinant; tags: N-terminal GST; dsDNA, one strand shown
T5 sequence: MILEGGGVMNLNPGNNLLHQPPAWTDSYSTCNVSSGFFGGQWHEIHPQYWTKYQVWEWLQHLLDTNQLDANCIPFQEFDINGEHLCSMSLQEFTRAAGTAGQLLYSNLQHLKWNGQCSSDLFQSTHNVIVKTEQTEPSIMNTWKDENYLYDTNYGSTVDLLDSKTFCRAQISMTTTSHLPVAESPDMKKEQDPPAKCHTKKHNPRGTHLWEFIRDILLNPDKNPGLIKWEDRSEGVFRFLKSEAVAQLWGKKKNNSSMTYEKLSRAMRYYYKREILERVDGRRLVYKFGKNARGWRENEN
Method in brief: as §1

[7] = target: SPI1 (Homo sapiens, UniProt P17947 1-270); conditions: protein: recombinant; tags: N-terminal GST; dsDNA, one strand shown
Method in brief: as §1

[8] = target: SPIB (Homo sapiens, UniProt Q01892 1-262); conditions: protein: recombinant; tags: N-terminal GST; dsDNA, one strand shown
SPIB, sequence (Q01892 whole entry): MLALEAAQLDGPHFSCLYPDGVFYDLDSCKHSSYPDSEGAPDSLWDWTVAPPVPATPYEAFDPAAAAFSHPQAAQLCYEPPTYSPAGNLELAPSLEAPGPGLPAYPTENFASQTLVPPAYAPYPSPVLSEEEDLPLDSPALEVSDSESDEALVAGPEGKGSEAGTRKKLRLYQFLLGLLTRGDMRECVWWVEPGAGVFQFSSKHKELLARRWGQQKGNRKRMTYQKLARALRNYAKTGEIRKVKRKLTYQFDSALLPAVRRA
Method in brief: as §1

[9] = target: T6, ELK3 (Homo sapiens, UniProt P41970 1-407); conditions: protein: recombinant; tags: N-terminal GST; dsDNA, one strand shown
T6 sequence: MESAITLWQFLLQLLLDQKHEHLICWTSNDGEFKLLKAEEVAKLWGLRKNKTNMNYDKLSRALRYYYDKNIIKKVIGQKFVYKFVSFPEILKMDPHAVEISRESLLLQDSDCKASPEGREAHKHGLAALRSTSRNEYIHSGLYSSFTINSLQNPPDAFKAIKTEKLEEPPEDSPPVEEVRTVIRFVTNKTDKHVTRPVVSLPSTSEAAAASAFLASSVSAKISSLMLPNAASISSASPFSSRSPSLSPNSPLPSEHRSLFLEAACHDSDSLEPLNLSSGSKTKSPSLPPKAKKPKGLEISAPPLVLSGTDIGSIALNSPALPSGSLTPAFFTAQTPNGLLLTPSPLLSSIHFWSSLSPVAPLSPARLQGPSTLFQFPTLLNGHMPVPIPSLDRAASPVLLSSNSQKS
Method in brief: as §1

[10] = target: T7, FEV (Homo sapiens, UniProt Q99581 1-238); conditions: protein: recombinant; tags: N-terminal GST; dsDNA, one strand shown
T7 sequence: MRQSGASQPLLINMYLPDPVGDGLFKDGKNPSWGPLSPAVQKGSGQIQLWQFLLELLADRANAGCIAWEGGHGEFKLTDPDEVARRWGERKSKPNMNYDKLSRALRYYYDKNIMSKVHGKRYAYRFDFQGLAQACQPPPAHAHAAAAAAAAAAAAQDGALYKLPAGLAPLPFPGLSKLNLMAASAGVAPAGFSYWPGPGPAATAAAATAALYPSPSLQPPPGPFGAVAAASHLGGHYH
Method in brief: as §1

[11] = target: ETV5 (Homo sapiens, UniProt P41161 1-510); conditions: protein: recombinant; tags: N-terminal GST; dsDNA, one strand shown
ETV5, sequence (P41161 whole entry): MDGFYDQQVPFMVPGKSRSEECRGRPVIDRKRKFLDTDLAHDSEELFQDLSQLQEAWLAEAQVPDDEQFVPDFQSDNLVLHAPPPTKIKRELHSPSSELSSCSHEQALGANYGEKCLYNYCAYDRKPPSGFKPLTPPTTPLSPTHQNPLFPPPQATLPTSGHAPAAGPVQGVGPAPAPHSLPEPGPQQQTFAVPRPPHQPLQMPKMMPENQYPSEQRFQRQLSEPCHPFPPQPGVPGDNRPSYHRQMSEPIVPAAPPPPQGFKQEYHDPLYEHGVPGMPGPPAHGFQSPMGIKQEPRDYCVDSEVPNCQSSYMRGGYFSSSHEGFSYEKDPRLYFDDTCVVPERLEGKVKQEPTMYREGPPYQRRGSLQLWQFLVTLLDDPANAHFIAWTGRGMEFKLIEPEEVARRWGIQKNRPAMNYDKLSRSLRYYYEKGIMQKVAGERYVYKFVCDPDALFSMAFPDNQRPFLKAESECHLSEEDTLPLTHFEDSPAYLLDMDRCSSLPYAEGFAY
Method in brief: as §1

[12] = target: HSF1 (Homo sapiens, UniProt Q00613 1-529); conditions: protein: recombinant; tags: N-terminal GST; chain copies: 3; dsDNA, one strand shown
HSF1, sequence (Q00613 whole entry): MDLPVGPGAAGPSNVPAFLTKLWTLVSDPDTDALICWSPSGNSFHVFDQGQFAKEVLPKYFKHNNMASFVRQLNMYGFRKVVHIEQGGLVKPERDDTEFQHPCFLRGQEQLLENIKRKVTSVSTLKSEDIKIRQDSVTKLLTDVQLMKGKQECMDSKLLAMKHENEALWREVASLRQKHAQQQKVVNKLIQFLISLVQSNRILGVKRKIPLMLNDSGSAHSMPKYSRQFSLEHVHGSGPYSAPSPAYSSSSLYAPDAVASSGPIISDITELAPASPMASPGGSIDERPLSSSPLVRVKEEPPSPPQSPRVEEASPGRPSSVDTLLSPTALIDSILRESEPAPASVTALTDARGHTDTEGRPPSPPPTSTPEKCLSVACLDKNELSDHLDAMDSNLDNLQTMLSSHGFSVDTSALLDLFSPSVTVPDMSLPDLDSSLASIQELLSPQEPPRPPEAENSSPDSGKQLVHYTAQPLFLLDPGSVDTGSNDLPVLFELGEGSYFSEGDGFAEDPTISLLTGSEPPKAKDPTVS
Method in brief: as §1

[13] = target: T8, SPIC (Homo sapiens, UniProt Q8N5J4 1-248); conditions: protein: recombinant; tags: N-terminal GST; dsDNA, one strand shown
T8 sequence: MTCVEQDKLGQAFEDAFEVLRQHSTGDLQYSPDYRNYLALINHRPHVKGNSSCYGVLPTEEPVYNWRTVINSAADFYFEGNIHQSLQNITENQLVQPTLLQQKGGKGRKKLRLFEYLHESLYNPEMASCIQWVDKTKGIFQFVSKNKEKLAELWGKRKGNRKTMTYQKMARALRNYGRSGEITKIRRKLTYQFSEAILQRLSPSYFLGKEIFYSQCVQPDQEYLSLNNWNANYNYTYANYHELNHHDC
Method in brief: as §1

[14] = target: ELF4 (Homo sapiens, UniProt Q99607 1-663); conditions: protein: recombinant; tags: N-terminal GST; dsDNA, one strand shown
ELF4, sequence (Q99607 whole entry): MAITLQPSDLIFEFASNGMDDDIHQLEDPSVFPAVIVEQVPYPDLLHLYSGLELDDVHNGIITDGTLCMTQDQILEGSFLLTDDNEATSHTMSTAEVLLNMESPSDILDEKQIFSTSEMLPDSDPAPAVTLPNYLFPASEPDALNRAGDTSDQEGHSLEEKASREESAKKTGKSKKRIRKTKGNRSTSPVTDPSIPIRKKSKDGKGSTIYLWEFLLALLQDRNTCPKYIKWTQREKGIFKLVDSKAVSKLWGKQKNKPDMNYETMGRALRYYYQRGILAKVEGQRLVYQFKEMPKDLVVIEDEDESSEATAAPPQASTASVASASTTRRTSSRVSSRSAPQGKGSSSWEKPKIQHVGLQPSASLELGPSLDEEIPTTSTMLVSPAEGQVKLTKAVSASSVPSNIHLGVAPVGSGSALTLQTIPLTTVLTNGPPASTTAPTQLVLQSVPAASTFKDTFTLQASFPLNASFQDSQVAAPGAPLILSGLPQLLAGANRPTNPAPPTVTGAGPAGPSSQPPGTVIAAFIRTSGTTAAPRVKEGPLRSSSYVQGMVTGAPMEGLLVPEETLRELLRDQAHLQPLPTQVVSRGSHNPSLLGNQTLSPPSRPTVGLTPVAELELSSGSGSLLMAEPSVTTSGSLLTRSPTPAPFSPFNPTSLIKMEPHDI
Method in brief: as §1

[15] = target: T9, ELK4 (Homo sapiens, UniProt P28324-2 1-405); conditions: protein: recombinant; tags: N-terminal GST; dsDNA, one strand shown
T9 sequence: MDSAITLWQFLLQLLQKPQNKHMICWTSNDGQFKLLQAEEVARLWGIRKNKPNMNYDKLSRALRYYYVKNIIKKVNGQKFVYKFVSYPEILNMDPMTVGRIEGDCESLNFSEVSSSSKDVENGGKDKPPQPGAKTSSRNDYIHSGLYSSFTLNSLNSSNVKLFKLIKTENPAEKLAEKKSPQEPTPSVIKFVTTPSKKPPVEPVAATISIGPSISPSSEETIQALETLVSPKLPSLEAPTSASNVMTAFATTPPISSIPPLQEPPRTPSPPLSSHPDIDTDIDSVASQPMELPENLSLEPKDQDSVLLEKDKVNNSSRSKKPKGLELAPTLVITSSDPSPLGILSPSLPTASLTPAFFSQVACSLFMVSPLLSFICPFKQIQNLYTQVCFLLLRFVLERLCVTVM
Method in brief: as §1

[16] = target: T10, ETV2 (Homo sapiens, UniProt O00321 1-342); conditions: protein: recombinant; tags: N-terminal GST; dsDNA, one strand shown
T10 sequence: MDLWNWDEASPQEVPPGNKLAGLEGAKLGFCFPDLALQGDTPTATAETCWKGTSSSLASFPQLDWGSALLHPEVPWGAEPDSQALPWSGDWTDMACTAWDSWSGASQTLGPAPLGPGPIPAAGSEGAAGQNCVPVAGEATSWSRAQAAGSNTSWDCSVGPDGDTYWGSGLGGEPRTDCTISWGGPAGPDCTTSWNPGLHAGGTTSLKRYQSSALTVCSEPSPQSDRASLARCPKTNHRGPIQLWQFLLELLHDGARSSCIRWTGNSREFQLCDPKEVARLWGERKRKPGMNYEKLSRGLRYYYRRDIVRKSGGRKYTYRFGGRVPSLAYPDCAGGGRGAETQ
Method in brief: as §1

[17] = target: T11, ELF3 (Homo sapiens, UniProt P78545 1-371); conditions: protein: recombinant; tags: N-terminal GST; dsDNA, one strand shown
T11 sequence: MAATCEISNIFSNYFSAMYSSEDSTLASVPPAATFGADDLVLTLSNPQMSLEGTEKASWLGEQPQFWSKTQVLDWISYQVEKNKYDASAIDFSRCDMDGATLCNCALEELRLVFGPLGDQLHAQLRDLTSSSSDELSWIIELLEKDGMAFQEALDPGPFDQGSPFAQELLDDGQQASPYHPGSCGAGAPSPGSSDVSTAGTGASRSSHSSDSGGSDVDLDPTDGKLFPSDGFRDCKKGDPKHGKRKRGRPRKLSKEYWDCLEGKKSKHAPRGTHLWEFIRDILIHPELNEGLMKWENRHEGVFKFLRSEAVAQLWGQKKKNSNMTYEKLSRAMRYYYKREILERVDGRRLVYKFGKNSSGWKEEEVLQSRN
Method in brief: as §1

[18] = target: CRX (Homo sapiens, UniProt O43186 1-299); conditions: protein: recombinant; tags: N-terminal GST; dsDNA, one strand shown
CRX, sequence (O43186 whole entry): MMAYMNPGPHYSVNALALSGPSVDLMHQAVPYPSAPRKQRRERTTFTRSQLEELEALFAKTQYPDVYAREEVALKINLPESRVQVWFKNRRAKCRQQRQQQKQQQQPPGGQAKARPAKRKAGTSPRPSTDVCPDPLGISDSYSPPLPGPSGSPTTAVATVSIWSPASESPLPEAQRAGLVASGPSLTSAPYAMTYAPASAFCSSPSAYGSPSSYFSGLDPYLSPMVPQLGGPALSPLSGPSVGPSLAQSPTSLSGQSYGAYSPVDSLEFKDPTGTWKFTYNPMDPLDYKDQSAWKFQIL
Method in brief: as §1

[19] = target: ETV1 (Homo sapiens, UniProt P50549 1-477); conditions: protein: recombinant; tags: N-terminal GST; dsDNA, one strand shown
ETV1, sequence (P50549 whole entry): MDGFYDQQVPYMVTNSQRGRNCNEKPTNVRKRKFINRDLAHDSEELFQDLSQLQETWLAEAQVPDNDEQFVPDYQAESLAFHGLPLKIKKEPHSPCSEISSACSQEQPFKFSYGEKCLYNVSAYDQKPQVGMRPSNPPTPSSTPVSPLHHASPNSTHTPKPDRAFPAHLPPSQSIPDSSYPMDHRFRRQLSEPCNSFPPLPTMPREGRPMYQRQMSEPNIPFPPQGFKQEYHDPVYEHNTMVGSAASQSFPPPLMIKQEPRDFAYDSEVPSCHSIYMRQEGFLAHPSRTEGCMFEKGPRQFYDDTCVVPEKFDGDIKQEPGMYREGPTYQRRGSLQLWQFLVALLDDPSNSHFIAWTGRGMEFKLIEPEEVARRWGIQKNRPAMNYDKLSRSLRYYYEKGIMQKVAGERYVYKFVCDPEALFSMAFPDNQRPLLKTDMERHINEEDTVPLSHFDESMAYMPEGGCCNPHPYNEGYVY
Method in brief: as §1

GTATTT
binding signal [1]: 1.47 fold enrichment (6-mer frequency, TF over GST control) | binding signal [2]: 1.61 fold enrichment (6-mer frequency, TF over GST control) | binding signal [3]: 1.48 fold enrichment (6-mer frequency, TF over GST control) | binding signal [4]: 1.67 fold enrichment (6-mer frequency, TF over GST control) | binding signal [5]: 1.53 fold enrichment (6-mer frequency, TF over GST control) | binding signal [6]: 1.6 fold enrichment (6-mer frequency, TF over GST control) | binding signal [7]: 1.55 fold enrichment (6-mer frequency, TF over GST control) | binding signal [8]: 1.61 fold enrichment (6-mer frequency, TF over GST control) | binding signal [9]: 1.75 fold enrichment (6-mer frequency, TF over GST control) | binding signal [10]: 1.6 fold enrichment (6-mer frequency, TF over GST control) | binding signal [11]: 1.59 fold enrichment (6-mer frequency, TF over GST control) | binding signal [12]: 1.5 fold enrichment (6-mer frequency, TF over GST control) | binding signal [13]: 1.66 fold enrichment (6-mer frequency, TF over GST control) | binding signal [14]: 1.59 fold enrichment (6-mer frequency, TF over GST control) | binding signal [15]: 1.52 fold enrichment (6-mer frequency, TF over GST control) | binding signal [16]: 1.69 fold enrichment (6-mer frequency, TF over GST control) | binding signal [17]: 1.39 fold enrichment (6-mer frequency, TF over GST control) | binding signal [18]: 1.73 fold enrichment (6-mer frequency, TF over GST control) | binding signal [19]: 1.64 fold enrichment (6-mer frequency, TF over GST control)
